Potency and affinity values are given separately. Activity calls are given as the source filed them. Entries that show only a call come without a potency. No rule for the calls is given here.
Test: cytotoxicity control, cell-based, set 2 (AID 504683)
Settings: THP-1 human monocytes; series mostly up to 100 µM

Structure (SMILES)	outcome
O=C(CSc1ccccn1)NC1CCCCC1	inactive
Cc1nc(SCC(=O)NC2CCCCC2)[nH]c(=O)c1C	inactive
O=C(CSc1nc2ccccc2c(=O)[nH]1)NC1CCCCC1	inactive
Cc1cc(=O)[nH]c(=S)[nH]1	inactive
Cc1nc(SCc2ccccc2Cl)[nH]c(=O)c1C	inactive
Cc1nc(SCC(N)=O)[nH]c(=O)c1C	inactive
COC(=O)C1CC(=O)N(c2ccc(OCc3ccccc3Cl)cc2)C1 (stereo not drawn)	inactive
CC1CCN(C(=O)C2CCN(c3nnc(-n4cccc4)s3)CC2)CC1	inactive
O=C(CSc1nc2ccccc2c(=O)[nH]1)NCc1ccc(Cl)cc1	inactive
O=C(CSc1nccc(=O)[nH]1)Nc1ccc(Oc2ccccc2)cc1	inactive
CC(=NCc1ccc2c(c1)OCO2)C1=C(O)c2ccccc2C1=O	inactive
O=C(/C=C\c1cccs1)N1CCN(Cc2ccc3c(c2)OCO3)CC1	inactive
COC(=O)c1ccc(CNc2c(N3CCCC3)c(=O)c2=O)cc1	inactive
O=c1[nH]c(=S)[nH]c2ccccc12	inactive
CCSc1nc2ccccc2c(=O)[nH]1	inactive
O=C(CSc1nc(O)cc(=O)[nH]1)Nc1ccccc1	inactive
CCOC(=O)COc1ccc(/C=C2\NC(=S)N(CC)C2=O)cc1	inactive

Structure (SMILES)	outcome
Cc1ccc(NC(=O)C2C3/C=C\CCCCC32)cc1C (stereo not drawn)	inactive
COC(=O)CCc1nc2c(C#N)c(-c3ccc(Cl)cc3)ccn2n1	inactive
Cc1ccc(NC(=O)COC(=O)CCc2c[nH]c3ccccc23)cc1[N+](=O)[O-]	inactive
CCOC1OC(=O)C(Cl)=C1Nc1ccccc1C (stereo not drawn)	inactive
COc1cc(NC(=O)C/C(C)=N/NC(=O)c2ccccn2)c(OC)cc1Cl	inactive
Cc1c[nH]c(=S)[nH]c1=O	inactive
Cc1[nH]c(=S)[nH]c(=O)c1C	inactive
Cc1cc(=O)[nH]c(SCC(=O)Nc2ccccc2)n1	inactive
CCSc1nc(C)c(C)c(=O)[nH]1	inactive
COC(=O)C(C)Oc1ccc(Cc2ncc(C(F)(F)F)cc2Cl)cc1 (stereo not drawn)	inactive
O=C(CSc1ncccn1)NC1CCCCC1	inactive
O=C(CSc1nccc(=O)[nH]1)Nc1ccc(N2CCOCC2)cc1	inactive
Cc1nc(SCC(=O)N(C)c2ccccc2)[nH]c(=O)c1C	inactive
COC(=O)C(C)Oc1ccc(-c2nccc(-c3ccccn3)n2)cc1 (stereo not drawn)	inactive
CCOC(=O)CSc1nc(C)c(C)c(=O)[nH]1	inactive
CCc1ccc(/C=C2/C(=O)N(C)C(=S)N2CC(=O)OC)s1	inactive

Source: PubChem BioAssay AID504683 (Southern Research Specialized Biocontainment Screening …, 2011)
